Screening data: PubChem BioAssay, National Center for Advancing Translational Sciences (NCATS)
Rows were chosen to be rich in hits. Some 11% of all compounds tested hit in one or more screens of this group.
ALOX12 inhib: 12-hLO (ALOX12) enzyme inhibition; Potency, µM (top dose mostly 57.1 µM), without a hit: at the top dose activity change, negative = inhibition, most hits filed as inhibitors; AID 1452; 0.12% of 150,000 active; purified 12-hLO, xylenol orange hydroperoxide absorbance; active = well fitted curve in the direction sought with a large enough effect; inconclusive = small, poorly fitted or top-dose-only effect, or another doubt; inactive = no such curve, though single readings can be large; an effect the other way counts as inactive or inconclusive; also: potency is read from the fitted curve at half-maximal effect; nearly all actives have a fitted effect of over 55% in size
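Xylenol orange chromogenic assay: hydroperoxide from 12hLO oxidises Fe(II), giving red-shifted Fe(III)-XO absorbance. Conditions: 150 nM enzyme, 40 uM arachidonic acid, 25 mM Hepes pH 7.0, 0.01% Triton X-100, 30 min, room temperature.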
HPGD inh: HPGD (human) dehydrogenase inhibition; P15428; purified HPGD, NADH fluorescence kinetic, PGE2 substrate; Potency, µM, for the others: at the top dose activity change, negative = inhibition, actives largely listed as inhibitors; 4.3% of 150,000 active; AID 894; also: potency is read from the fitted curve at half-maximal effect
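20 nM HPGD preincubated 15 min at room temperature with compound in 50 mM Tris-HCl pH 8, 0.01% Tween 20. Started with 1 mM NAD+ and 30 uM prostaglandin E2; NADH fluorescence (360/450 nm) read 5 times over 30-s intervals, last minus first.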
ALDH1A1 block: blocks purified human ALDH1A1 activity; Purified ALDH1A1, NADH fluorescence, propionaldehyde substrate; 7.3% of 220,000 active; AID 1030; Potency, µM (top dose mostly 75.3 µM), inactives show at the highest dose activity, negative = inhibition, hits mostly inhibitors;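 also: potency is read from the fitted curve at half-maximal effect; plate controls were no enzyme wells and a reference inhibitor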
Target sequence (P00352 whole entry, looked up): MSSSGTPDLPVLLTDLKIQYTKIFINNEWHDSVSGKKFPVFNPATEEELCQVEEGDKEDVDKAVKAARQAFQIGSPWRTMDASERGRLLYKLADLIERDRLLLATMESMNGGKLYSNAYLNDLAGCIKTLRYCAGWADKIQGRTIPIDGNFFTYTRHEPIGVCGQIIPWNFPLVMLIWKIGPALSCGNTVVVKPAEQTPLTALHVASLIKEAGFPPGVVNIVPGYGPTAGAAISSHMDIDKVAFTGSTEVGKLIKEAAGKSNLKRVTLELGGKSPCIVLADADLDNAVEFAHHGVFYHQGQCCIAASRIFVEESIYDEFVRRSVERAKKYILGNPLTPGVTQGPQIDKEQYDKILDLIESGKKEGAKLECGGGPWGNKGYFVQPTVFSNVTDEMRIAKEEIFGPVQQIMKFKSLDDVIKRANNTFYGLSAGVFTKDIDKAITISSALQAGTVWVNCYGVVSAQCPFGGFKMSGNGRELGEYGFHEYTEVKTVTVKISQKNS
PNC inhibitor: inhibitors of perinucleolar compartment assembly | PC3M PTB-GFP, PNC prevalence imaging, 16 h; stronger effect = lower value | activity change (PNC), negative = inhibition, % at 10 µM | 3.1% of 140,000 active | AID 2417;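 active = readout at or below -70, meaning at least 70% loss of cells showing the perinucleolar compartment, a nuclear body marking cancer cells; inconclusive = readout between -30 and a set limit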;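 also: plate controls were DMSO wells for no effect and camptothecin positive control wells for full effect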
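PC3M cells stably expressing PTB-GFP, 750–1000 cells/well, treated 16 h at 37 °C with compound (23 nl of library stock), in duplicate. After paraformaldehyde fixation and Hoechst stain, imaged at 20x; PNC prevalence scored by image analysis.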
IMPase Li cell: IMPase inhibition in cells with lithium potentiation; CHO-M1 cells, IP1 TR-FRET (IP-One), carbachol + lithium; 0.35% of 210,000 active; Potency, µM (series often up to 59.4 µM), without a hit: at the highest dose activity, negative = IMPase inhibition, most hits filed as inhibitors; active = well fitted curve in the direction sought with a large enough effect; inconclusive = small, poorly fitted or top-dose-only effect, or another doubt; inactive = no such curve, though single readings can be large; an effect the other way counts as inactive or inconclusive;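 also: IP1 builds up when IMPase is blocked and the TR-FRET signal falls; potency is read from the fitted curve at half-maximal effect; plate controls were basal vehicle for no effect and high inhibitor control for full effect; nearly all actives have a fitted effect of over 50% in size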
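Lithium-sensitised IP1 accumulation assay; M1-expressing CHO cells treated 30 min at 37C with compound. Competitive antibody detection by time-resolved FRET followed a 10 min room-temperature lysis step.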
IMPase inh: cell-permeable inhibitors of inositol monophosphatase (IMPase) | P97697 | 120,000 tested, under 10 active | CHO-M1 cells, IP1 accumulation, HTRF TR-FRET ratio | inhibition (IP1 accumulation), % at 46.1 µM | AID 901; active = well fitted curve in the direction sought with a large enough effect in the signal ratio, not every such curve was filed as active; inconclusive = small, poorly fitted or top-dose-only effect, or a change in a side signal; inactive = no such curve, though single readings can be large or run the other way; the % refers to the signal ratio;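 also: cells stimulated with carbachol in lithium chloride buffer; plate controls were DMSO basal wells for no effect and reference inhibitor wells for full effect; higher means more IMPase inhibition seen as more IP1 and lower FRET ratio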
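Cellular IMPase inhibition is scored as a rise in cytosolic IP1, detected by competitive TR-FRET between d2-labelled IP1 and a europium anti-IP1 antibody. M1-expressing CHO cells were stimulated with carbachol for 30 min at 37C, with lithium (50 mM LiCl) present in the buffer.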
An asterisk follows results filed as active; ? = inconclusive; · = no result given; [ ] = dose if it differs, or a comment. Unless noted, calls follow the shape of the dose curve; as a rule, active = well fitted inhibition curve with a large enough effect (not every such curve was filed as active); inconclusive = small, poorly fitted or top-dose-only effect, or another doubt; inactive = no such curve, though single readings can be large or run the other way. Unless noted, % is scaled to controls: 0 for no effect and ±100 for the full control effect.

SMILES | ALOX12 inhib | HPGD inh | ALDH1A1 block | PNC inhibitor | IMPase Li cell | IMPase inh
COc1ccc(C2=NCC(CSc3nccc(=O)[nH]3)S2)cc1 (centres undefined) | -1.1% | 14.1µM* | ? | -11.9 | -5.1%[38.3 µM] | 2.2
Cc1ccc(-n2ncc3c(NCCCOC(C)C)ncnc32)c(C)c1 | -6.2% | -28.6% | ? | 0.8 | 1.7%[38.3 µM] | -2.3
CC1(C)CC(=O)C(=CN2CCN(C(=O)c3ccco3)CC2)C(=O)C1 | 0.5% | -9.3% | 22.4µM* | ? | -7.6%[38.3 µM] | 13.9
COCCn1cnnc1SCC(=O)Nc1ccc(Br)cc1F | · | · | 12.6µM* | · | -1.0% | ·
C/C(=C\CO)CCO | · | -4.8% | 1.3% | · | 20.4% | ·
O=C(O/N=C\c1ccc(N2CCCCC2)c([N+](=O)[O-])c1)c1cccc(C(F)(F)F)c1 | 6.6% | -22.4% | ? | ? | 12.2% | -13.0
Clc1ccc(C2=NN=C3COc4ccccc4N3C2)cc1 | 3.1% | 20µM* | 6.5% | 46.8 | 3.9% | ·
Cc1ccc(S(=O)(=O)NCC(c2cccnc2)N(C)C)cc1 (centres undefined) | -5.8% | -8.8% | 31.6µM* | 38.9 | -1.6%[38.3 µM] | 1.9
CCCCNc1nc(C)nc2c1nc(-c1ccccc1)n2CC(C)(C)CN(C)C | -2.3% | ? | ? | · | -0.8% | ·
COCCNC(=O)C1CCN(S(=O)(=O)c2ccccc2)CC1 | -4.9% | 25.1µM* | 0.0% | 11.0 | 6.2%[38.3 µM] | 4.6
CO[C@H]1COC(=O)[C@H](C)NC(=O)[C@@H](C)COC(=O)C/C=C\[C@@H]1C | · | · | 8.6%[13.5 µM] | · | · | ·
CCOc1cc2c(cc1C=O)OC(C)C2 (centres undefined) | · | · | 25.1µM* | · | -15.5% | ·
Cc1ccccc1-n1c(SCC(=O)NC(N)=O)nc2sc(-c3ccccc3)cc2c1=O | -18.0% | ? | ? | 8.8 | 11.2µM* | ·
N#CC1=C(N)OC(c2ccccc2)=C(C#N)C1c1ccc2c(c1)OCO2 (centres undefined) | -24.8% | 14.1µM* | 1µM* | 1.1 | 28.5%[38.3 µM] | -7.3
O=C(c1ccc(-n2c(SCc3cc(F)ccc3F)nc3ccccc3c2=O)cc1)N1CCOCC1 | 0.4% | -11.8% | 35.5µM* | 21.7 | 13.5% | ·
O=S1(=O)CCN2C=Nc3sc4c(c3C2=N1)CCCC4 | 4.9% | -23.6% | 8.91µM* | -6.3 | -14.7%[38.3 µM] | -4.3
COc1ccc2c(c1)cc(C(=O)O)n2C | 2.1% | ? | ? | 46.0 | 16.9%[38.3 µM] | 1.2
Fc1ccc(-c2cn3cc(Cc4ccccc4Cl)sc3n2)cc1 | · | · | · | · | · | -2.7
CCCCCn1c(=O)c(-c2nc3ccccc3[nH]2)c(O)c2ccccc21 | · | · | ? | · | 2.1% | ·
NC(=O)c1ccc(-n2nnnc2SCC(=O)c2ccc(O)c(O)c2)cc1 | · | · | ? | · | 9.2% | ·
c1cc(N2CCCC2)ccc1C(c1nnnn1C1CCCCC1)N1CCOCC1 (centres undefined) | -4.6% | · | 25.1µM* | 21.2 | · | 8.0
O=C(c1ccco1)N1CCC[C@@]2(CCN(c3ccncc3)C2)C1 | 12.9% | -12.5% | -5.3% | · | 15.3% | ·
CCCN(CCC)C(=O)CSc1nc2ccccc2c(=O)n1CC1COc2ccccc2O1 (centres undefined) | 2.2% | -13.5% | 11.2µM* | 30.4 | 16.0%[38.3 µM] | 3.9
Cc1ccc(Cl)cc1N1CCN(C(=O)Cn2ccc3ccccc3c2=O)CC1 | -16.0% | · | 20µM* | 22.7 | · | 3.5
COc1ccccc1CNc1ncnc2ccc(-c3cccnc3)cc12 | 2.9% | ? | -6.5% | · | 3.3% | ·
O=C(c1ccco1)N1CCC2(CC1)CCN(c1ccccn1)CC2 | 4.1% | -29.4% | ? | · | 22.9% | ·
COC(=O)N1CCC2(CCCN(C(=O)Nc3ccccc3)C2)CC1 | 6.1% | -6.2% | 6.3% | · | -1.2% | ·
Cc1c(Cc2ccccc2)c(=O)oc2cc(O)cc(O)c12 | · | · | ? | · | 0.4% | ·
O=C1C=C(c2cccs2)CC(c2cccs2)C1n1cnc([N+](=O)[O-])c1 (centres undefined) | -2.4% | -15.2% | 28.2µM* | 21.1 | 1.5%[38.3 µM] | 1.7
Cc1cc(/C=N/n2c(COc3ccccc3C)nc3ccccc3c2=O)c(O)c([N+](=O)[O-])c1 | ? | 1µM* | 2.0% | ? | 1.5% | ?
